# Screening results: PubChem BioAssay, National Center for Advancing Translational Sciences (NCATS)
# The list is not random: actives were taken first. Their share in the collection is about 20%.
# Pf growth 48h = inhibits P. falciparum growth in the first generation, 48 h. Potency, µM (series often up to 28.7 µM), for the others: at the highest dose activity change, negative = inhibition, hits mostly inhibitors. actives 5.9% (n = 310,000). P. falciparum luciferase growth in erythrocytes, 48 h; further: potency means the concentration at half of the fitted maximal effect; on the % scale 0 is the no-effect control and ±100 the full control effect
#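 Cell-based growth assay: transgenic P. falciparum expressing firefly luciferase, cultured in red cells within RPMI 1640 containing 0.5% w/v Albumax, 24 mM bicarbonate and gentamycin. A drop in luciferase activity indicates inhibition.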
# Pf growth 96h = P. falciparum growth inhibition at 96 hour, primary screen for plastid delayed-death inhibitors; Potency, µM (series often up to 28.7 µM), for inactives: at the highest dose activity change, negative = inhibition, actives largely listed as inhibitors; AID 504834; P. falciparum luciferase reporter growth, 96 h; actives 6.9% (n = 320,000); further: potency means the concentration at half of the fitted maximal effect; on the % scale 0 is the no-effect control and ±100 the full control effect
#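 Plates of compound plus infected erythrocytes (2% hematocrit, 0.05% parasitemia final) incubate 96 hours, 37 C, 5% CO2. Detection reagent added; reduced luminescence from the parasites' luciferase reporter flags inhibition.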
# Cycloheximide cs = affects cycloheximide protein synthesis inhibition readout, counter-screen | cell reporter, cycloheximide protein synthesis inhibition counterscreen | max response, % | actives 12% (n = 300,000); in the data active means max response mostly above about 13%, no sharp cut-off; inactive means mostly below about 14%; further: read at 38.3 µM for the half of the compounds with a filed dose; 0% is about no effect
# Shiga toxin inh = Shiga toxin inhibition | Vero cells, Shiga toxin protein synthesis inhibition reporter | inhibition, % at 38.7 µM | actives 9.2% (n = 290,000) | AID 2315; in the data active means inhibition mostly above about 28%, no sharp cut-off; inactive means mostly below about 43%; further: 0% is about no effect
# HCMV antiviral = blocks human cytomegalovirus replication; HFF cells, HCMV-luciferase reporter, 72 h; active compounds read low; AID 1259415; activity change, negative = inhibition, % at 57.5 µM; actives 4.5% (n = 410,000); in the data active means activity change below about -60%; inconclusive means no clear call, values can overlap the other calls; inactive means above about -39%; further: on the % scale 0 is the no-effect control and ±100 the full control effect
#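 Cell-based, HFFs, 1000 cells/well, 16 h 37C; cpds in DMSO + HCMV-luc, MOI 1 PFU/cell; 72 h 37C; OneGlo luminescence after 5 min RT; norm. to buffer vs Salinomycin 10uM.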
# The depositor's hits bear a star; i = inactive; u = inconclusive; x = no result given; [ ] = dose if it differs, or a comment. Unless noted, the call rests on the fitted dose curve; in most records, active means well fitted inhibition curve with a large enough effect; inconclusive means small, poorly fitted or top-dose-only effect, or another doubt; inactive means no such curve, though single readings can be large or run the other way.
SMILES,Pf growth 48h,Pf growth 96h,Cycloheximide cs,Shiga toxin inh,HCMV antiviral
Cc1ccc(-n2c(SCC(=O)NCCN3C(=O)CSC3=O)nnc2-c2ccccc2)cc1,-10.8%,14.7µM*,3.9,13.5,u
O=C(NCCSc1ccccc1)c1ccc(CN2CCOCC2)cc1,131.4%,2.8%,35.5*,62.5*,8.2
CCn1c(SCC(=O)Nc2c(C#N)cnn2-c2ccccc2)nnc1-c1cccs1,-2.4%,-0.2%,1.2,-3.9,53.3
COC(=O)c1cn(C(=O)c2ccc(OC)cc2)c2ccccc12,-2.9%,u,-0.4,x,-65.5*
Cc1ccc(C(=O)N[C@H](C(=O)OCC(=O)NC2CCS(=O)(=O)C2)C(C)C)cc1 (stereo not given in full),17.3%,34.9%,-1.4,-8.4,24.9
COc1ccc(C2C3=C(Nc4ncnn42)c2ccccc2CC3)cc1OC (stereo not given),u,u,-6.7,-7.0,x
c1cc2c(cnc3cscc32)s1,20.7%,60.3%,16.3*,19.2,u
COc1ccc(-c2nc(N)n(C(C)=O)n2)cc1,41.1%,x,13.4,12.4,6.0
O=c1cc(Cl)c(-c2ccccc2)nn1Cc1ccc(Cl)cc1,u,0.0%,-7.2,-7.2,-64.5*
COC(=O)CCCC1=CC2=CC(=O)C(C)(OC(=O)c3cccs3)C(=O)C2=CN1CCCCO (stereo not given),u,13.1µM*,-5.1,-3.3,8.4
COc1ccc(N2CC(C(=O)Nc3ccc(NC(C)=O)cc3)CC2=O)cc1 (stereo not given),x,x,x,x,-5.1
CC(C)C(=O)OCC(=O)[C@@]12OC(C3CCCCC3)O[C@@H]1CC1C3CCC4=CC(=O)C=C[C@]4(C)C3[C@@H](O)C[C@@]12C (stereo not given in full),0.675µM*,0.757µM*,x,x,x
Cc1csc(Nc2nc(N)c(C(=O)Nc3ccccc3)o2)n1,4.7%[0.00184 µM],3.29µM*,39.4*,97.9*,160.8
Oc1c(Br)cc(Br)cc1C=Nc1ccc2[nH]ncc2c1,36.5%,123.8%,-2.4,-7.1,-21.0
COc1ccc(S(=O)(=O)N(C)CC(=O)NCc2cccnc2)cc1,5.8%,u,10.1,74.6*,15.5
O=C(Nc1ccc(Cl)c(-c2nc3ccccc3o2)c1)c1ccc(-c2cccc([N+](=O)[O-])c2)o1,x,x,x,x,-103.4*
CCc1ccc(Nc2nnc(SCC(=O)Nc3sccc3C(N)=O)s2)cc1,u,u,31.7*,62.3*,8.2
COc1ccc(-c2csc(C(NC(C)=O)c3ccccc3)n2)cc1 (stereo not given),x,x,x,x,25.0
O=C(Nc1ccncc1)Nc1cccc(Cl)c1Cl,u,-3.5%,30.8,23.1,-60.7*
Cc1nc2ccc(C(=O)N/N=C/c3cc([N+](=O)[O-])ccc3O)cc2[nH]1,19.6%[5.75 µM],-22.9%,-2.1,4.8,36.1
CC(=O)c1ccc(NC(=O)c2cc(-c3ccc(C)s3)nc3ccccc23)cc1,x,x,x,x,22.6
CCOc1ccc(-c2nnc3ccc(SC(C)C)nn23)cc1,u,u,0.4,-3.0,-39.4
Cc1ccccc1OCCCCn1nnc2sc3c(c2c1=O)CCC(C)C3 (stereo not given),x,x,x,x,15.1
C[C@H](NC(=O)[C@@H]1CSC2c3ccccc3C(=O)N21)C(=O)NCCc1ccccc1 (stereo not given in full),50.4%,96.0%,42.8*,51.3*,7.7
CC1CN/C(=C\C(=O)c2ccccc2)C(=O)N1 (stereo not given),0.0%,-24.0%,43.5*,79.2,30.4
SMILES,Pf growth 48h,Pf growth 96h,Cycloheximide cs,Shiga toxin inh,HCMV antiviral
COc1cccc(CC2(CO)CCCN(Cc3[nH]c4ccc(C)cc4c3C)C2)c1 (stereo not given),9.28µM*,5.86µM*,-3.5,2.0,-12.1
CC(=O)Nc1ccc(SC(C)C(=O)NC2CCCC2)cc1 (stereo not given),12.9%,4.0%,-5.7,-12.1,4.3
CCC(=C(c1ccc(OC)cc1)c1ccc(OC)cc1)c1cn(CC(O)CN(CCO)CCO)c2ccccc12 (stereo not given),9.28µM*,u,-3.0,-5.3,-19.6
COc1ccc(S(=O)(=O)N(C)C[C@H]2Oc3ccc(NS(=O)(=O)c4ccc(F)cc4)cc3C(=O)N([C@H](C)CO)C[C@@H]2C)cc1,x,x,x,x,8.9
COc1ccc(-c2[nH]ncc2CN2CCCC(C(=O)c3ccc(OC)cc3OC)C2)cc1 (stereo not given),13.1µM*,0.828µM*,-2.9,-13.0,22.9
Cc1nn2cc(-c3cccc(Cl)c3)cnc2c1Cl,188.3%,470.7%,33.1*,124.1*,61.9
C=C(Br)Cn1cnc2ccccc21,u,-24.1%,20.6,1.2,-36.0
COc1ccc([C@H]2CC(=O)C=C(c3ccc(F)cc3OCc3ccccc3)C2)cc1,u,-21.2%,x,x,2.2
Cc1ccc(OCC(=O)Nc2ccc(Cl)cc2)c([N+](=O)[O-])n1,407.8%,318.0%,x,x,0.0
Cn1c(CSCc2ccc(F)cc2)nnc1SCC(=O)N1CCN(c2ccccc2)CC1,-19.2%,u,-2.2,-6.4,-68.5*
CCOC(=O)C1(C)CCCN(C(=O)c2ccc(C#N)cc2)C1 (stereo not given),x,x,x,x,0.9
CCn1c(=O)c(C(C)=O)nc2ccccc21,-0.4%,19.4%,-1.6,45.2,-65.7*
COc1cccc(CNc2cnc3ccccc3c2)c1O,i,u,30.1*,44.3*,-22.7
CCCn1c(SCC(=O)Nc2cccc(S(=O)(=O)N3CCCC3)c2)n[nH]c1=O,u,u,-1.3,-4.5,-26.7
O=C(COc1ccccc1)NCC(c1ccco1)N1CCN(c2ccccc2)CC1 (stereo not given),-18.6%,-1.9%,x,x,-19.0
COc1ccccc1CNC(=O)C(NC(=O)c1ccc(C)cc1)C(C)C (stereo not given),2.9%,u,-1.8,-13.0,13.6
CCc1ccc(N(C(=O)c2snc(C(N)=O)c2N)C(C(=O)NCC2CCCO2)c2ccco2)cc1 (stereo not given),u,11.2%,-4.9,-2.2,-60.4*
Cc1ccc(CNC(=O)Cn2cc(S(=O)(=O)Cc3ccccc3F)c3ccccc32)cc1,x,x,x,x,0.0
O=C(Nc1ccc(F)cc1)c1ccc(Cn2cnnn2)cc1,8.7%,34.3%,15.9*,31.9,-19.0
Cc1ccc(-n2cc(CN3CCN(c4ccccn4)CC3)c(-c3ccc(F)cc3)n2)cc1,9.28µM*,-11.6%,4.4,32.6,-19.6
O=C(CSc1nc2cc3ccccc3cc2[nH]1)Nc1ccc(F)cc1,15.6%,35.7%,12.1,18.9,8.1
O=C(CSc1nc2ccc(Cl)cc2[nH]1)NC1CCCc2ccccc21 (stereo not given),16.8%,u,-1.9,-5.1,-73.6*
COc1ccc(CCN2CC(C(=O)OCC(=O)N(C)Cc3ccccc3)CC2=O)cc1OC (stereo not given),-20.3%,-24.2%,x,x,16.4
CCCCOc1nnc(-c2ccc(OCC)cc2)c2ccccc12,x,x,x,x,0.4
O=C(/C=C/c1ccccc1)NC(=S)Nc1ccc2c3c(cccc13)CC2,25.0%,17.0%,-4.1,-3.2,26.8
CC1CCN(C(=O)c2ccc3ccccc3c2)CC1,-34.9%,u,39.2*,52.4*,58.4
O=C(Nc1nc(-c2ccccn2)cs1)C1CC(=O)N(c2ccc3c(c2)OCCO3)C1 (stereo not given),14.0%,u,24.5*,18.1,-17.2
